# Source: PubChem BioAssay
# This is one part of a sample in which hits are shown more often than they occur.
# Sa growth inh – S. aureus growth inhibition | S. aureus RN4220 growth, OD600, 20 h, 42 °C; hits give low values | relative growth, % (concentration not given with the values) | 0.53% of 170,000 active | AID 720641;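 active = relative growth at most 50% at the other temperature and 20+ points below 30 °C, or under 10% at both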
# HCMV NEC inh – cytomegalovirus nuclear egress complex inhibition | HTRF UL50-UL53 interaction, normalized percent inhibition | inhibition, % (test concentration not listed) | 0.15% of 190,000 active; in the data active = inhibition above about 27%, passing the limit was not always enough
# S aureus helic – S. aureus DNA helicase inhibition; purified S. aureus helicase, fluorescence unwinding assay; inhibition, % (test concentration not listed); 0.05% of 120,000 active; in the data active = inhibition above about 25%, passing the limit was not always enough;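 also: 0% = mean of negative control wells and 100% = mean of positive control wells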
# * hit, by the source's call; . = no result shown; ! = a repeat was not active.
SMILES,Sa growth inh,HCMV NEC inh,S aureus helic
CCOC(=O)N1CCN(C(=O)c2ccccc2NC(=O)c2cccc(C)c2)CC1,124.0,-1.5,10.0
CN1CCC(N(C)Cc2csc(-c3ccc(Cl)cc3)n2)CC1,-0.3*,-34.1,-17.0
Cc1cc2ncc(-c3ccccc3)nc2cc1C,104.4,-36.2,-16.0
Cc1ccc(Cc2cn3cc(-c4ccc(F)cc4)nc3s2)cc1,95.8,-19.4,.
C/C=C(/C)C(=O)OC1CC(O)(C(C)C)C2C(OC(=O)c3ccc(O)cc3)CC(C)=CCC12C (stereo unspecified),6.0*,-14.3,-1.0
CN(c1ccccc1)S(=O)(=O)c1ccc(C(=O)Nc2nnc(C(F)(F)F)o2)cc1,3.2*,1.6,11.0
Cc1onc(-c2ccccc2)c1C(=O)Nc1ccc(S(=O)(=O)Nc2ncccn2)cc1,112.0,-5.8,9.0
CC1=C(C(=O)OC2CCCC2C)C(c2ccc(Cl)cc2)NC(=O)N1 (stereo unspecified),27.7*,-7.3,11.0
N#C/C(=C/c1ccco1)c1ccc(Br)cc1,22.5*,-33.1,-4.0
CCCc1nc2c(c(=O)n1CC(=O)NC(C)(C)C)CCN(Cc1ccccc1)C2,.,-1.8,.
CCN(Cc1ccccc1)S(=O)(=O)c1ccc(C(=O)Nc2nnc(COC)o2)cc1,5.7*,.,-1.0
COc1cc(C=C2C(=O)NC(=O)NC2=O)cc(Cl)c1OCc1ccccc1Cl,.,3.5,.
COc1ccc(-c2nnc(NC(=O)c3ccc(S(=O)(=O)N4CCCCC4)cc3)o2)cc1,19.9,1.6,1.0
CC1=NN(c2nc3ccccc3s2)C(=O)C1,92.4,-37.8,.
Cc1nc2c(-c3ccccc3)c(C)[nH]n2c(=O)c1Cc1ccc(Br)cc1,0.1*,-2.7,.
CCCCCCCc1nnc(NC(=O)c2cccs2)s1,85.7,-40.8,12.0
c1csc(-c2nc3cnccn3c2NC2CCCCC2)c1,85.8,.,12.0
COc1cc(C(=O)N=C2C(C)=CC(=O)C=C2C)cc(OC)c1OC,-0.6*,.,1.0
CCCCS(=O)c1sc2nc(-c3cccs3)cc(-c3ccccc3)c2c1N (stereo unspecified),12.5*,.,8.0
Cn1nc(C(=O)N2CCCc3ccccc32)c2ccccc2c1=O,93.8,-23.8,-1.0
Cc1nc2cc3ccccc3cc2c(=O)[nH]1,110.9,-67.9,6.0
CC[C@H]1OC(=O)[C@H](C)[C@@H](O[C@H]2C[C@@](C)(OC)[C@@H](O)[C@H](C)O2)[C@H](C)[C@@H](O[C@@H]2O[C@H](C)C[C@H](N(C)C)[C@H]2O)[C@](C)(OC)C[C@@H](C)C(=O)[C@H](C)[C@@H](O)[C@]1(C)O,-0.8*,-22.7,.
Cc1noc(C)c1C(=O)Nc1nnc(SCC(=O)O)s1,104.3,8.4,-12.0
COc1cc(C=C2C(=O)NC(=O)NC2=O)ccc1OC(=O)c1ccc(Cl)cc1,.,-5.0,.
CN1c2cc(Cl)ccc2-c2nc(SCC(=O)NC3CCCCC3)ncc2S1(=O)=O,.,66.8*,.
SMILES,Sa growth inh,HCMV NEC inh,S aureus helic
Cc1noc(C)c1C(=O)Nc1nnc(SCc2ccc(Cl)cc2)s1,4.9*,1.7,4.0
N#C/C(=N/Nc1ccc2c(c1)OCO2)C(=O)N1CCCC1,95.1,-51.4,-31.0
Cc1noc(C)c1CSc1ncccc1C(=O)N(C)Cc1c(F)cccc1Cl,87.9,22.1,-10.0
CCOC(=O)c1c(-c2cccs2)csc1NC(=O)c1ccccc1,113.9,2.6,6.0
CN(CC1CCCO1)S(=O)(=O)c1ccc(C(=O)Nc2nnc(-c3ccccc3)o2)cc1 (stereo unspecified),-0.1*,-30.2,8.0
CCCCNC(=S)Nc1ccc(OC)cc1,110.3,14.0,-9.0
O=C(OCc1ccccc1Cl)c1ccc2c(=O)n3c(nc2c1)CCC3,83.5,-21.9,14.0
CCN(CC)S(=O)(=O)c1ccc(C(=O)Nc2ncn(Cc3ccccc3)n2)cc1,94.0,0.9,3.0
c1ccc(-c2nc3ccccn3c2NC2CCCC2)nc1,-0.1*,-52.8,5.0
COc1cc(C(=O)Oc2cc(C)cc(C)c2)cc(OC)c1OC,103.3,-0.2,.
O=C(O)C1=CC(=C(c2ccc(O)c(C(=O)O)c2)c2ccc(O)c(C(=O)O)c2)C=CC1=O,.,122.8*,.
CCOC(=O)N1CCN(S(=O)(=O)c2ccc(C(=O)Nc3nc4c(cc5c6c(cccc64)CC5)s3)cc2)CC1,.,-13.1,.
C=C1c2c(Cl)ccc(O)c2C(O)=C2C(=O)[C@]3(O)C(O)=C(C(N)=O)C(=O)[C@@H](N(C)C)[C@@H]3[C@@H](O)[C@H]12,-0.9*,-32.6,.
CN1CCC(N(C)C(=O)c2cc3cc(Br)cc(Br)c3o2)CC1,85.4,-7.6,-9.0
CC(=O)Nc1cccc(-c2nc(Cn3c(C)nc4ccccc4c3=O)no2)c1C,.,-34.8,.
COc1cccc(-c2nnc(NC(=O)c3ccc(S(=O)(=O)N(C)C)cc3)o2)c1,71.0,.,1.0
CCCCS(=O)c1sc2nc(C)cc(C)c2c1N (stereo unspecified),81.2,-56.8,4.0
CC(=O)Nc1ccc(S(=O)(=O)Nc2ccc(Nc3cc(N(C)C)nc(C)n3)cc2)cc1,.,8.4,.
COc1cc2c(cc1OC)C(=O)C(CC1CCN(Cc3ccccc3)CC1)C2 (stereo unspecified),45.7*!,-41.8,.
COc1ccc2c(COC(=O)c3ccc4c(=O)n5c(nc4c3)CCC5)cc(=O)oc2c1,84.3,-13.3,26.0*
CCN(CC)c1ccc(C(F)(F)F)cc1N,107.1,12.5,4.0
CN1CCN(CCC(O)COc2ccc(OCC(O)CCN3CCN(C)CC3)cc2)CC1 (stereo unspecified),117.2,-18.4,-4.0
CCCNc1ncccc1-c1nc(-c2ccccc2)no1,.,-16.2,.
CN1CCC(N(C)C2CCN(Cc3ccccc3)CC2)CC1,95.5,-2.0,7.0
